Jurkat NFkB inh – lowers PMA/ionomycin-induced NF-kB signal in Jurkat cells. PMA/ionomycin-induced NF-kB luciferase reporter, luminescence. inhibition, % at 4 µM. 0.53% of 330,000 active; in the data active = inhibition above about 50%
COUP-TFII inh – NR2F2 (human) inhibition, primary screen | HEK293T NGFI-A luciferase reporter, luminescence | AID 686940 | inhibition, % at 8.6 µM | 0.7% of 370,000 active;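 active = inhibition above a per-plate cutoff, mean inhibition of test wells between control levels plus 3 SD, cut at about 38% in these data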;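 note: cells cotransfected with COUP-TFII expression vector driving the NGFI-A reporter; 0% = median of COUP-TF2 test wells and 100% = reporter-only cells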
Target sequence (P24468 whole entry, looked up): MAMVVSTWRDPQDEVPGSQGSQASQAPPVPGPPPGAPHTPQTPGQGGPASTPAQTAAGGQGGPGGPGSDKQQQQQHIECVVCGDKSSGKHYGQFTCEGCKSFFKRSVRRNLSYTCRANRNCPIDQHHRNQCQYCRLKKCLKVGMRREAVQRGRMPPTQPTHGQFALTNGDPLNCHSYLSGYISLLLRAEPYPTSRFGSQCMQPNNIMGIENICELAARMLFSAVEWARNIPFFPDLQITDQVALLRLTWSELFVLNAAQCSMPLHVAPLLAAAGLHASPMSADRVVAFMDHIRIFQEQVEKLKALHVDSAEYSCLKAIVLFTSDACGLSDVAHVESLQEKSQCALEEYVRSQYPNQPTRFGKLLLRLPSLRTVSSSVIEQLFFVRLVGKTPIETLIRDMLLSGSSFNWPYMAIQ
697 NFkB inh – inhibitors of the PMA/ionomycin-induced NF-kB reporter in 697 B cells. 697 B-cell NF-kB luciferase reporter, 16 h. inhibition, % at 4 µM. 0.33% of 330,000 active. AID 435022; in the data active = inhibition above about 35%
Gli-Sufu block – Gli-Sufu pathway antagonism; Sufu-KO-LIGHT fibroblasts, Gli luciferase reporter luminescence; inhibition, % at 5 µM; 0.74% of 340,000 active;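 active = inhibition above about 55%, limit read from the data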;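 note: 0% = DMSO-treated cells and 100% = wells with medium but no cells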
TAG inh – reduces triacylglycerol accumulation in H9c2 cells; Nile Red lipid (TAG) fluorescence; cells loaded with 200 µM oleic acid; inhibition, % at 12.5 µM; 0.66% of 230,000 active; AID 651582;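 active = pattern-corrected inhibition of lipid staining of at least 50% with the nuclear-stain viability signal not falling by more than 50%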;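 note: 0% = DMSO wells and 100% = triacsin C control wells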
H9c2 protect – protects H9c2 cardiomyocytes from peroxide injury. H2O2 injury protection, ATPLite, 2 h. protection from H2O2 cell death, % at 20 µM. 0.63% of 360,000 active;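 active = compounds giving at least 50% protection of heart cells from peroxide-induced death in the single-dose screen, raw or plate-pattern-corrected value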;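 note: 0% = DMSO wells with peroxide and 100% = DMSO wells without peroxide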
An asterisk follows results filed as active; · = no result given. An excerpt weighted towards active compounds, which were near 2.6% of everything screened.

SMILES	Jurkat NFkB inh	COUP-TFII inh	697 NFkB inh	Gli-Sufu block	TAG inh	H9c2 protect
CC(=O)Nc1ccc(/C(C)=N/Nc2nc(Nc3cccc4ccccc34)nc(N3CCOCC3)n2)cc1	-6.9	-11.4	29.2	39.8	·	63.1*
C[C@H]1CN(C(=O)OC(C)(C)C)CCN1c1ccc(Br)c(C#N)c1	·	13.5	·	·	·	·
CCOP(=O)(OCC)c1ccc2c(c1)C(=O)c1ccccc1-2	·	-18.6	·	·	·	·
NC(=O)c1ccc(NC(=O)COC(=O)c2c3c(nc4ccccc24)/C(=C\c2cccs2)CCC3)cc1	8.3	4.0	21.1	-1.9	·	54.5*
CCC1(CC)NC(=O)N(CC(=O)OCC(=O)Nc2ccccc2[N+](=O)[O-])C1=O	-7.5	2.0	7.2	-2.3	-29.1	70.1*
CC(C)(N[C@@H](Cc1ccccc1)C(=O)NCC(c1ccccc1)c1ccccc1)C(=O)NC1CCCCC1	·	19.8	·	·	·	·
O=C(CSc1nc2ccccc2[nH]1)NN=Cc1ccccc1C(=O)O	·	-28.7	·	·	·	·
CCCCN1CC(COCc2ccccc2)Oc2cccc(NCc3cc(OC)c(OC)c(OC)c3)c2S1(=O)=O (stereo not drawn)	·	18.6	·	·	·	·
Cc1ccc2nc(N(CCCN(C)C)C(=O)c3ccc(S(=O)(=O)N4CCc5ccccc5C4)cc3)sc2c1	9.9	-11.5	3.7	12.3	69.2*	-16.5
CNc1nc(-c2c[nH]c3ccccc23)cs1	-0.5	15.6	4.2	9.3	26.3	-1.4
COc1cc2[nH]c(=O)n3nc(-c4ccccc4)nc3c2cc1OC	5.7	·	16.0	8.0	33.5	95.2*
COC(=O)Nc1ccc(S(=O)(=O)N2CCCCC2C(=O)O)cc1 (stereo not drawn)	-3.1	21.9	16.1	-6.6	10.1	-4.3
CC(C)n1nc(C(=O)OCC(=O)c2c[nH]c3ccccc23)c2ccccc2c1=O	-1.3	-14.1	5.5	2.5	·	62.4*
O=C(NCc1ccccc1Cl)C1CCCN(c2nc3ccccc3o2)C1 (stereo not drawn)	·	1.8	·	·	·	·
CCN(CC)c1ccc(/C=N/NC(=O)CNC(=O)C2COc3ccccc3O2)c(O)c1 (stereo not drawn)	35.6	-17.4	-10.1	51.3	-18.1	65.9*
COc1cccc(-c2nn3c(-c4ccco4)nnc3s2)c1	-20.1	-24.5	6.9	-29.5	·	73.2*
COCCn1c(C)cc(C(=O)CSc2nc3ccccc3o2)c1C	-94.2	-39.5	-220.6	-84.0	-14.5	-33.1
COc1ccccc1C(=O)Nc1ccccc1C(=O)NCc1ccco1	16.3	7.9	15.3	-16.4	-25.3	5.7
Cc1ccc(NC(=O)c2cccc3c2-c2ccccc2C3=O)c(C)c1	·	6.1	·	·	·	·
COC(=O)CC[C@@H](/C=C/C(=O)OC(C)(C)C)Sc1ccc(C(C)(C)C)cc1	·	8.1	·	·	·	·
Cc1ccc(CNCc2cc3c(C(C)(C)C)nn(-c4ccccc4)c3[nH]c2=O)cc1	3.3	22.8	-13.0	2.3	·	58.0*
Cn1c(=O)c2c(nc(NCCCO)n2C/C=C/c2ccccc2)n(C)c1=O	7.6	-14.5	5.3	3.1	-7.6	62.5*
Cc1cccc(-c2cccc3c4c([nH]c23)[C@@H]2C[C@H](N(C)C(=O)c3ccccc3F)[C@H]([C@H](C)O)CN2CC4)c1	·	4.6	·	·	·	·
COc1ccc(C(=O)C(c2ccccc2)N2CCOCC2)cc1 (stereo not drawn)	-1.1	6.2	-1.5	8.3	12.2	3.8
Cn1nc(C(=O)NC2CCCN(Cc3ccccc3F)C2)c2ccccc2c1=O (stereo not drawn)	3.7	4.2	-31.4	19.5	·	7.9
SMILES	Jurkat NFkB inh	COUP-TFII inh	697 NFkB inh	Gli-Sufu block	TAG inh	H9c2 protect
CC(=O)NC(C)c1cc(Cl)c2cccnc2c1O (stereo not drawn)	-3.3	-0.9	-3.1	3.0	27.1	57.6*
CCCCCCCCN1C(=O)[C@@H](CC(=O)NCc2ccc(OC)c(OC)c2)C[C@@]2(C(=O)OC)C1=C[C@H](COCc1ccccc1)O[C@@H]2C	·	15.6	·	·	·	·
CC(C)c1ccc(NC(=O)OC2CCC23CCC(c2ccccc2)CC3)cc1 (stereo not drawn)	·	-14.8	·	·	·	·
O=c1[nH]c2cccnc2c2ccsc12	-5.3	-25.9	23.4	2.8	-0.2	58.5*
CC1=NN(S(=O)(=O)c2ccc(C)cc2)C(=O)c2ccccc2O1	4.0	-3.9	14.4	6.7	-8.6	-0.1
CCOC(=O)N1CCN(C(=O)CSc2nc3ccccc3c(=O)n2-c2ccccc2)CC1	2.8	-0.1	-12.4	4.8	4.9	52.1*
CC(OC(=O)Cc1n[nH]c(=O)c2ccccc12)C(=O)Nc1ccccc1[N+](=O)[O-] (stereo not drawn)	7.6	17.0	-2.7	-2.5	4.9	72.5*
O=C(COc1ccc(S(=O)(=O)NC2CCCCC2)cc1)N1CCN(c2cccc(Cl)c2)CC1	19.8	57.2*	-16.4	18.3	·	-14.8
COc1ccc2c(c1)C(=O)[C@@H](O)[C@H](c1ccc(OC)c(Br)c1)O2	-30.0	·	-11.0	6.7	5.7	51.6*
Cc1nc2ccc(S(=O)(=O)NCC(=O)NCc3cccs3)cc2s1	·	-7.0	·	·	·	·
Cc1nnc(-n2cccc2)s1	·	8.1	·	·	·	·
CC1=CC(=C(C#N)c2nc3ccccc3s2)C=C(C)N1c1ccc(F)cc1	-38.6	-4.0	-32.9	-7.7	17.3	-6.9
O=C(CCc1nc2ccccc2c(=O)[nH]1)NNC(=O)c1cccc(Cl)c1	5.1	6.5	17.9	27.9	1.1	69.7*
O=C(c1ccc(Br)o1)N1CCN(c2ccc3nnc(-c4ccccc4)n3n2)CC1	-16.8	10.8	-98.3	27.3	8.1	80.6*
CN1/C(=C\C(=O)COC(=O)c2ccco2)C(C)(C)c2ccccc21	5.8	3.8	7.9	11.8	-18.9	-21.2
CC1=C(C(N)=O)C(c2cccs2)NC(=S)N1 (stereo not drawn)	-1.7	4.4	3.2	-1.8	-1.2	-1.5
Cc1ccc(-c2c(C)nn3c(N4CCOCC4)cc(C)nc23)cc1	-7.7	-15.1	-19.2	56.3*	·	-1.2
COc1cc(NC(=O)CSc2nc(C)cc(=O)[nH]2)cc(OC)c1	·	1.7	·	·	·	·
COc1ccc(-c2ccc3c(c2)S(=O)(=O)c2cccc(C(=O)N4CCN(c5c(Cl)cncc5Cl)CC4)c2C3=O)cc1OC	12.9	15.0	10.8	26.6	29.9	66.4*
COc1cccc(-c2nc(N3CCN(C)CC3)c3ccccc3n2)c1O	-38.9	-18.5	-25.0	11.7	26.6	51.1*
CC(C)N(C(=O)N1CCN(c2ccnc3cc(Cl)ccc23)CC1)C(C)C	10.9	29.9	19.4	35.4	·	10.8
O=C(N/N=C/c1ccc2c(c1)OCO2)c1cc(-c2ccccc2Cl)nc2ccccc12	-2.5	5.9	-29.8	1.2	·	-2.4
O=C(Nc1cccc(/C=C/c2ccccn2)c1)c1ccc(-n2cncn2)cc1	-17.3	·	-45.7	-30.9	6.6	68.8*
COc1cccc(-c2nn3c(-c4ccccn4)nnc3s2)c1	-0.3	-7.2	-12.2	-11.9	·	57.2*
CC(C)(C)OC(=O)NCCCCCNC(=O)c1[nH]cnc1C(=O)Nc1ccc(Cl)cc1	3.5	27.3	-8.9	9.3	2.9	65.8*
CN(C)CC/C=C1\c2ccc(F)cc2Sc2cc(F)c(Cl)cc21	-7.7	4.9	-4.3	44.6	61.4*	1.0

Screens as filed in PubChem BioAssay.
